Among the data in PubChem BioAssay (Tox21) are Potency and outcome values, retold here.

For assay [1], the target named is Aryl hydrocarbon receptor (Homo sapiens) (UniProt P35869). Put plainly: qHTS assay to identify small molecule that activate the aryl hydrocarbon receptor (AhR) signaling pathway (AID 743085).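 Note: HG2L7.5c1 human HepG2 liver cells with stably integrated DRE-driven firefly reporter; series mostly up to about 70 µM; nearly all actives have a fitted effect of over 15% in size.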 In outline:
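AhR agonist activity is inferred from enhanced light output of a DRE-controlled firefly luciferase reporter in HepG2 cells, measured with ONE-Glo following 24 h treatment at 37C.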
For orientation: qHTS replaces the single test concentration by a dilution series.

A short description of assay [2]: qHTS assay to identify small molecule that activate the aryl hydrocarbon receptor (AhR) signaling pathway - cell viability counter screen (AID 743086).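 Note: HepG2 liver cells carrying the AhR DRE luciferase reporter; series mostly up to about 70 µM; nearly all actives have a fitted effect of over 45% in size.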 In a few lines: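 HepG2-AhR-luc (HG2L7.5c1) cells, 4000/well, were preincubated 5 h at 37C, exposed to compound in qHTS format for 24 hr at 37C, then given CellTiter-Fluor for 30 min; viability was read as fluorescence in the reporter wells.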

In assay [3] the target is Peroxisome proliferator-activated receptor gamma (Homo sapiens) (UniProt P37231). The assay can be described thus: qHTS assay to identify small molecule agonists of the peroxisome proliferator-activated receptor gamma (PPARg) signaling pathway (AID 743094; active = well fitted activation curve with a large enough effect in the signal ratio in the repeat runs, not every such curve was filed as active; the % refers to the signal ratio; note: potency is the fitted concentration of half-maximal effect). In outline: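 GeneBLAzer PPARg UAS-bla HEK293H cells carrying a stably integrated beta-lactamase reporter were pre-incubated 5 h at 37C, then exposed to compounds in DMSO for 17 h at 37C; LiveBLAzer B/G FRET substrate was added for 1 h at room temperature and fluorescence read.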

Assay [4] shares this target. Put plainly: qHTS assay to identify small molecule antagonists of the peroxisome proliferator-activated receptor gamma (PPARg) signaling pathway (AID 743191; calls by dose curve; note: series mostly up to about 63 µM; nearly all actives have a fitted effect of over 30% in size). In outline:
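GeneBLAzer PPARg UAS-bla HEK293H cells carrying a UAS-driven beta-lactamase reporter were plated at 3000 cells/well, preincubated 5 h at 37C, then given compound for 17 h at 37C; LiveBLAzer B/G FRET substrate was read after 1 h at room temperature.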

A short description of assay [5]: qHTS assay to identify small molecule antagonists of the peroxisome proliferator-activated receptor gamma (PPARg) signaling pathway - cell viability counter screen (AID 743194). Note: nearly all actives have a fitted effect of over 55% in size. In outline:
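PPARg-UAS-bla HEK293H cells were plated, rested 5 h at 37 C, then treated with compounds plus rosiglitazone (50 nM final) for 17 h at 37 C; viability was then read by CellTiter-Glo luminescence after 30 min at room temperature.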

Assay [6] in a line: qHTS assay for small molecule agonists of the antioxidant response element (ARE) signaling pathway - cell viability counter screen (AID 743203; calls by dose curve; note: nearly all actives have a fitted effect of over 55% in size). In outline:
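CellSensor ARE-bla HepG2 cells, 2,000 per well, rested 5 hrs at 37C/5% CO2, then exposed to compound in DMSO for 16 hrs; viability read as CellTiter-Glo luminescence after 30 min at room temperature, in the reporter wells.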

Assay [7] in a line: qHTS assay for small molecule activators of the heat shock response signaling pathway - cell viability counter screen (AID 743209). Note: nearly all actives have a fitted effect of over 50% in size. In outline: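 CellSensor HSE-bla HeLa cells, plated overnight at 37 C/5% CO2, were exposed to compounds in DMSO for 5 h at 37 C. Viability was then read in the same wells by CellTiter-Glo luminescence after 30 min at room temperature.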
Assay [8] in a line: qHTS assay for small molecule activators of the heat shock response signaling pathway (AID 743210; active = well fitted activation curve with a large enough effect in the signal ratio in the repeat runs, with a control signal flat, not every such curve was filed as active; the % refers to the signal ratio;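 note: HeLa cells with beta-lactamase reporter driven by heat shock elements; series mostly up to about 63 µM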). In a few lines:
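Reporter gene assay: HeLa cells stably bearing an HSE-bla construct, compound treatment 5 h at 37 C, LiveBLAzer substrate 2.5 h at RT, fluorescence intensity.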

Assay [9] is described as follows: qHTS assay to identify small molecule agonists of the peroxisome proliferator-activated receptor delta (PPARd) signaling pathway - cell viability counter screen (AID 743211). Note: nearly all actives have a fitted effect of over 55% in size. In a few lines: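 qHTS cell viability: PPARd-bla HEK293H; 17 h cpd, 37C; CellTiter-Glo, luminescence at 30 min RT.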
Assay [10] deals with Peroxisome proliferator-activated receptor delta (Homo sapiens) (UniProt Q03181). The assay can be described thus: qHTS assay to identify small molecule agonists of the peroxisome proliferator-activated receptor delta (PPARd) signaling pathway (AID 743212; calls by dose curve). In a few lines:
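A PPARd-bla HEK293H line with beta-lactamase under an Upstream Activator Sequence is treated with compounds at 37 C. Substrate loading for 2 h at room temperature precedes the fluorescence measurement.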

For assay [11] the target is unchanged. The assay can be described thus: qHTS assay to identify small molecule antagonists of the peroxisome proliferator-activated receptor delta (PPARd) signaling pathway (AID 743215; active = well fitted inhibition curve with a large enough effect in the signal ratio in the repeat runs, not every such curve was filed as active; the % refers to the signal ratio;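 note: cells stimulated with agonist L165041 at 300 nM final during compound exposure; series mostly up to about 62 µM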). In outline:
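PPARd UAS-bla HEK293H cells were pre-incubated 5 h at 37 C, then given test compounds in DMSO plus agonist L165041 (300 nM final). After 17 h at 37 C, beta-lactamase FRET substrate was added; fluorescence read after 2 h at room temperature.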

In assay [12] the target is Bile acid receptor (Homo sapiens) (UniProt Q96RI1). The assay can be described thus: qHTS assay to identify small molecule antagonists of the farnesoid-X-receptor (FXR) signaling pathway (AID 743217; active = well fitted inhibition curve with a large enough effect in the signal ratio in the repeat runs, not every such curve was filed as active; the % refers to the signal ratio). In a few lines:
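FXR-UAS-bla HEK 293T cells pre-incubated 5 h at 37 °C, then exposed to compounds with chenodeoxycholic acid (50 uM final) for 16 h at 37 °C. Beta-lactamase reporter read by LiveBLAzer B/G FRET substrate fluorescence after 2 h at room temperature.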

A short description of assay [13]: qHTS assay to identify small molecule agonists of the farnesoid-X-receptor (FXR) signaling pathway - cell viability counter screen (AID 743218). Note: nearly all actives have a fitted effect of over 45% in size. In outline:
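FXR-UAS-bla HEK 293T cells, plated 5 h at 37 C, were exposed to compounds for 16 h at 37 C. CellTiter-Glo was then added to the same wells as the bla readout; luminescence read after 30 min at room temperature.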

Assay [14] concerns the target Bile acid receptor (Homo sapiens) (UniProt Q96RI1). The assay can be described thus: qHTS assay to identify small molecule agonists of the farnesoid-X-receptor (FXR) signaling pathway (AID 743220; active = well fitted activation curve with a large enough effect in the signal ratio in the repeat runs, not every such curve was filed as active; the % refers to the signal ratio). In outline: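 Beta-lactamase reporter under UAS control in GeneBLAzer FXR HEK 293T cells (5000/well) measured with LiveBLAzer FRET substrate after 2 h at room temperature. Compound exposure lasted 16 h at 37C.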

Assay [15] can be described thus: qHTS assay to identify small molecule antagonists of the farnesoid-X-receptor (FXR) signaling pathway - cell viability counter screen (AID 743221; active = well fitted cell-killing curve with a large enough effect in the repeat runs, not every such curve was filed as active; note: nearly all actives have a fitted effect of over 50% in size). In outline: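 After a 5 h settling period, FXR-bla HEK 293T cells receive compound and chenodeoxycholic acid (50 uM final) and incubate 16 h at 37 C; CellTiter-Glo luminescence, read after 30 min at room temperature, reports cell viability.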

The nature of assay [16]: qHTS assay to identify small molecule agonists of the vitamin D receptor (VDR) signaling pathway - cell viability counter screen (AID 743224). Note: series mostly up to about 63 µM; nearly all actives have a fitted effect of over 50% in size. In a few lines:
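VDR-bla cells were preincubated 4 h at 37C/5% CO2, then exposed to compounds for 16 h. After the 2 h room-temperature bla FRET read, CellTiter-Glo was added to the same wells and luminescence read after 30 min.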

A short description of assay [17]: qHTS assay for small molecule agonists of the antioxidant response element (ARE) signaling pathway (AID 743202; active = well fitted activation curve with a large enough effect in the signal ratio in the repeat runs, not every such curve was filed as active; the % refers to the signal ratio). In outline:
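Compounds delivered in DMSO to ARE-bla HepG2 cells (2,000 cells/well, pre-incubated 5 h) and left 16 h at 37 C. LiveBLAzer B/G FRET substrate then added for 2 h at RT before fluorescence reading.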

Assay [18] in a line: qHTS assay to identify small molecule antagonists of the peroxisome proliferator-activated receptor delta (PPARd) signaling pathway - cell viability counter screen (AID 743213). Note: nearly all actives have a fitted effect of over 50% in size. In a few lines: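 HEK293H PPARd UAS-bla cells, 5 h pre-incubation, compound + L165041 300 nM final, 17 h 37 C; B/G FRET substrate 2 h RT; then CellTiter-Glo 30 min RT, luminescence.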
Assay [19] has as its target Vitamin D3 receptor (Homo sapiens) (UniProt P11473). Put plainly: qHTS assay to identify small molecule agonists of the vitamin D receptor (VDR) signaling pathway (AID 743222; calls by dose curve). In a few lines:
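VDR-bla cells were plated 4 h at 37C/5% CO2, then exposed to compounds in DMSO for 16 h. After LiveBLAzer B/G FRET substrate addition and 2 h at room temperature, beta-lactamase reporter fluorescence was read.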

Assay [20] shares this target. The assay can be described thus: qHTS assay to identify small molecule antagonists of the vitamin D receptor (VDR) signaling pathway (AID 743223; active = well fitted inhibition curve with a large enough effect in the signal ratio in the repeat runs, not every such curve was filed as active; the % refers to the signal ratio). In a few lines:
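Reporter line VDR-bla; stimulus 1alpha,25-(OH)2 vitamin D3, 3 nM final; compound co-addition, 16 h 37C/5% CO2; LiveBLAzer B/G substrate 2 h RT; fluorescence intensity.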

Results filed as inconclusive are left out. Unmarked numbers belong to inactive results. The source made the active and inactive calls. Unless noted, calls come from the whole dose curve; as a rule, active = well fitted curve in the direction sought with a large enough effect in the repeat runs; inconclusive = weak or mixed curves; inactive = no such curve, though single readings can be large; an effect the other way counts as inactive or inconclusive.

Chain of Aryl hydrocarbon receptor (Homo sapiens) (P35869 whole entry, looked up): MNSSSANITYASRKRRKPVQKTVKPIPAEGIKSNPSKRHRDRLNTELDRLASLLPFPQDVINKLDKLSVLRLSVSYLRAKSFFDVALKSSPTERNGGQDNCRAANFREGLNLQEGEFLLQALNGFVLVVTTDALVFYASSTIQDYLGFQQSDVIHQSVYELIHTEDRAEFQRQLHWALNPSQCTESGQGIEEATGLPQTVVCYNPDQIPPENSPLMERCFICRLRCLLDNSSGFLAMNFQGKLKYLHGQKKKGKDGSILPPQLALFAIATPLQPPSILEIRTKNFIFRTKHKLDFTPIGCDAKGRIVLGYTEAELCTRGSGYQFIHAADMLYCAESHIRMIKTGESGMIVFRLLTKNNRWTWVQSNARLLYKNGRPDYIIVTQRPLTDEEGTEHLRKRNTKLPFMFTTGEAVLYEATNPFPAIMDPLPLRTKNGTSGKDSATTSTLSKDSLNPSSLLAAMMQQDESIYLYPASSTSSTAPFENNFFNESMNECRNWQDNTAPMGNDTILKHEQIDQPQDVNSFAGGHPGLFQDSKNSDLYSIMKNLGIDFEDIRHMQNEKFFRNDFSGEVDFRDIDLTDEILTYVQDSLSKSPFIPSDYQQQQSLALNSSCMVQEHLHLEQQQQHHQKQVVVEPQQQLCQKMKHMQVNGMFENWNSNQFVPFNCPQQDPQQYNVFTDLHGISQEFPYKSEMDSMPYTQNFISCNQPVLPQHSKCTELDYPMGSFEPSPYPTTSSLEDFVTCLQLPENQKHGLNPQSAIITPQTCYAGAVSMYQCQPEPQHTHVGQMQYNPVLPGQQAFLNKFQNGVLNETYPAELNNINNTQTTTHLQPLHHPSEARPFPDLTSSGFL
Chain of Bile acid receptor (Homo sapiens) (Q96RI1 whole entry, looked up): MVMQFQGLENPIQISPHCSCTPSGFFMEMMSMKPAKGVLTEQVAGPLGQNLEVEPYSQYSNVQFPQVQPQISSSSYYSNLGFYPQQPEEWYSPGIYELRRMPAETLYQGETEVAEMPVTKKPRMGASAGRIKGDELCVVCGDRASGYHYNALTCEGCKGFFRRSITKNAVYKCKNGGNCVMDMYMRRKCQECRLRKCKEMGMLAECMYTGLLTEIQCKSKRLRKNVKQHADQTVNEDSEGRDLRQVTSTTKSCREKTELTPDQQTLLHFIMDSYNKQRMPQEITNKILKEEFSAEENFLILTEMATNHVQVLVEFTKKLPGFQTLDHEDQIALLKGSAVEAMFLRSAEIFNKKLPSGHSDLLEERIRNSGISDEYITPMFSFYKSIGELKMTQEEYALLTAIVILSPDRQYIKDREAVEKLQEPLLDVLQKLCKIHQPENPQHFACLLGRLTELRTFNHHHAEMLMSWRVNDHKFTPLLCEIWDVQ
Chain of Peroxisome proliferator-activated receptor gamma (Homo sapiens) (P37231 whole entry, looked up): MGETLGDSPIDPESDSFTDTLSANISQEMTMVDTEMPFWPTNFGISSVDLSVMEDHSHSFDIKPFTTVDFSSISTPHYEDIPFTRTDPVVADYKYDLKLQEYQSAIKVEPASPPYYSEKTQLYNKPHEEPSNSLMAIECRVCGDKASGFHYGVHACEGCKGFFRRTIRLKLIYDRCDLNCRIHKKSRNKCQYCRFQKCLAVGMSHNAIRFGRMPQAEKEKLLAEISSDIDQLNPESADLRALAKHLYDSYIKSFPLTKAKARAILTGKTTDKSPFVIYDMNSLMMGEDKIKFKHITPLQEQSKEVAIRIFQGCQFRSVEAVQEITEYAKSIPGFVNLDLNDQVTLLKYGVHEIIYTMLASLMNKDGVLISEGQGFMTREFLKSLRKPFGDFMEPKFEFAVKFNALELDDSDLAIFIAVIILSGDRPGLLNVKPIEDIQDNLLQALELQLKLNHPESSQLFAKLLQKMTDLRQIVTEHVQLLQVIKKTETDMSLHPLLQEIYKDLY
Chain of Peroxisome proliferator-activated receptor delta (Homo sapiens) (Q03181 whole entry, looked up): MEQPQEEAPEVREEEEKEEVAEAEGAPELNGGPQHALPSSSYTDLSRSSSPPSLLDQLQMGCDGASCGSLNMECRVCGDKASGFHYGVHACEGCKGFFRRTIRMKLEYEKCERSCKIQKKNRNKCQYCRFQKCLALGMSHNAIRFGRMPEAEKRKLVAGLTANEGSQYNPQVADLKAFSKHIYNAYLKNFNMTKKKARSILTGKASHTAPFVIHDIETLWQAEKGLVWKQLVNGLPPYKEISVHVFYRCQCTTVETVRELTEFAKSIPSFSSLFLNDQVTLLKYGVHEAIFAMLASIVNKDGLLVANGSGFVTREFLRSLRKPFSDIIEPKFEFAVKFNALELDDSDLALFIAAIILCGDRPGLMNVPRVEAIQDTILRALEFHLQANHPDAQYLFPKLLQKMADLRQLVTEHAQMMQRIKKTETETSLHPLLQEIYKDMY
Chain of Vitamin D3 receptor (Homo sapiens) (P11473 whole entry, looked up): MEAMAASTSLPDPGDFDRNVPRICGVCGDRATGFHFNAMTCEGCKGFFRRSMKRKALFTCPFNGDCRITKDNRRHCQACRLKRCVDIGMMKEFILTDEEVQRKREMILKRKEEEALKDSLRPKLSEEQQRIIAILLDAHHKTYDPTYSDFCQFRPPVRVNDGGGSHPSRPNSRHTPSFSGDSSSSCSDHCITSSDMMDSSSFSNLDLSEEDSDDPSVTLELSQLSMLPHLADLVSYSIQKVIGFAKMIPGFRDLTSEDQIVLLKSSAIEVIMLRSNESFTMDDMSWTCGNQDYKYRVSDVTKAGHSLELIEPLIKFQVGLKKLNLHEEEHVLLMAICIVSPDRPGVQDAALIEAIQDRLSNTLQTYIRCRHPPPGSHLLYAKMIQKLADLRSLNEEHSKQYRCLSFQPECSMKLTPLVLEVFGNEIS

Consider `NC(=O)Cc1cccc2ccccc12`, for which the Potency entry in [1], in assay [2], in [3] and in assay [4] was “inactive” throughout. The call in assay [5], in assay [6], in [7], in [8], in [9] and in [10] was inactive. The compound was classed as inactive in [11], in assay [12], in assay [13], in assay [14], in assay [15] and in assay [16].
As for `Cc1ccc(C(=O)c2ccccc2)cc1`, the Potency result in [1], in assay [2], in assay [3] and in assay [17] was “inactive” in each case. Further, the outcome in assay [5], in assay [6], in [7], in [8], in [9] and in assay [10] was inactive. For the same compound, the call in assay [18], in assay [11], in [12], in [13], in [14] and in assay [15] was inactive. Moreover, the call in assay [19], in [20] and in [16] was inactive.
As to `COc1ccccc1OCC1CNC(=O)O1` (configuration not stated), the Potency entry in assay [1], in assay [2], in [3] and in [17] was “inactive” each time. Also, the call in assay [5], in [6], in assay [7], in assay [8], in assay [9] and in assay [10] was inactive. For the same compound, the result in [18], in assay [11], in [13], in assay [15], in [19] and in assay [20] was inactive. The outcome in assay [16] was inactive.
On to `CCCCc1nc(Cl)c(CO)n1Cc1ccc(-c2ccccc2-c2nn[nH]n2)cc1`, for which the Potency entry in assay [1], in assay [2] and in [4] was “inactive” each time. Also, the Potency in assay [3] was 23.9 µM (active). The compound was called inactive in [5], in [6], in assay [8], in [9], in assay [10] and in assay [18]. For the same compound, the compound was called inactive in assay [11], in assay [12], in assay [13], in assay [14], in assay [15] and in assay [16].
As for `CC(C)[C@H]1CC[C@@H](C)CC1=O`, the Potency entry in assay [1], in assay [2], in assay [3] and in [17] was “inactive” throughout. Further, the call in assay [5], in assay [6], in assay [7], in assay [8], in assay [9] and in assay [18] was inactive. Moreover, the result in assay [13], in [15] and in [16] was inactive.
On to `CO[C@@]1(NC(=O)CSC[C@@H](N)C(=O)O)C(=O)N2C(C(=O)O)=C(CSc3nnnn3C)CS[C@@H]21`, for which the Potency result in assay [1], in [2], in assay [3] and in [4] was “inactive” throughout. Moreover, the result in [5], in assay [6], in assay [7], in assay [8], in assay [9] and in assay [12] was inactive. Further, the outcome in [13], in [15], in [20] and in [16] was inactive.
For `CC12CCC(C(=O)C1=O)C2(C)C` (configuration not stated), the Potency entry in assay [1], in assay [2], in assay [3] and in assay [17] was “inactive” throughout. Also, the compound was classed as inactive in [5], in assay [6], in assay [7], in assay [8], in assay [9] and in assay [10]. For the same compound, the compound was called inactive in assay [18], in assay [11], in [12], in [13], in [14] and in assay [15]. The call in assay [19] and in assay [20] was inactive.
`CCCCCC(=O)OCCc1ccccc1`: the Potency result in assay [1], in assay [2], in assay [3] and in [4] was “inactive” throughout. The compound was called inactive in assay [5], in assay [6], in [7], in assay [8], in assay [9] and in assay [13]. In addition, the compound was classed as inactive in [15], in [19], in [20] and in assay [16].
